Source: PubChem (National Center for Advancing Translational Sciences (NCATS))
Giardia killer: kills Giardia lamblia; Giardia lamblia trophozoite viability; activity change, % at 7.66 µM, hits read low; actives 0.15% (n = 340,000); AID 540267; in the data active means activity change below about -80%; inconclusive means between about -30% and that limit;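 further: parasites exposed to compound for two days anaerobically before the ATP read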
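Giardia trophozoites, 100 cells per well, were exposed to compounds for 48 hrs at 37 deg C under anaerobic conditions; viability was then read as ATP content by bioluminescence after 15-30 min at room temperature.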
IL1B secr inh: inhibitors of inflammasome signaling (IL-1 beta secretion); THP-1 LPS/ATP IL-1B secretion, AlphaLISA, 16 h; stronger effect = lower value; activity change, % at 57.5 µM; actives 4.7% (n = 360,000); AID 743279; in the data active means activity change below about -50%; inconclusive means mostly about -30% to -49%
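Secreted IL-1B measured by AlphaLISA bead assay after 16 h compound exposure of THP-1 cells; compounds (final up to 57.5 uM) added 1 h before LPS (250 ng/mL) and ATP (1.25 mM) stimulation; lower signal means less secretion.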
HT1080NT lethal: kills 2HG-producing HT-1080-NT fibrosarcoma cells; HT-1080-NT fibrosarcoma viability, CellTiter-Glo ATP luminescence, 48 h; Potency, µM (series often up to 46.1 µM), hits mostly cytotoxic; actives 1.6% (n = 360,000); AID 686970;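 further: NT is the 2HG producing partner of a matched IDH1 knockdown line; nearly all actives have a fitted effect of over 55% in size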
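Fibrosarcoma NT cells, 750 per well in 5% FBS RPMI, were exposed to compound for 48 hours. Viability: CellTiter-Glo luminescence.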
HT1080 IDH1KD tx: kills HT-1080 cells with IDH1 knockdown; Potency, µM (top dose mostly 46.1 µM), actives largely listed as cytotoxic; HT-1080 IDH1 knockdown viability, ATP luminescence, 48 h; actives 2% (n = 360,000)
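Knockdown cells (IDH1KD HT-1080) received compounds 2 h after plating at 750 cells/well and were kept 48 h at 37 °C in 5% FBS RPMI. A CellTiter-Glo luminescence read gave % activity for curve fitting.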
TGFb SMAD3 inh: TGF-b pathway inhibition | AID 588855 | HepG2 CAGA-GFP TGF-b/SMAD3 reporter, GFP fluorescence, 18 h; TGF-beta stimulated, 500 pg/mL final | actives 1.2% (n = 410,000) | Potency, µM (highest dose often 46.1 µM), hits mostly inhibitors; further: nearly all actives have a fitted effect of over 65% in size
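First, reporter cells (HEPG2 CAGA-GFP) rested 2 h at 37 degrees C. Next, compounds were pinned in and TGF-beta added to 500 pg/mL final. After 18 h, GFP was imaged per cell and summed per well.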
HepG2 tox: counter-screen for TGF-b inhibitors: cytotoxicity in HepG2 cells; HepG2 CAGA-GFP viability, ATP luminescence, 18 h; actives 0.76% (n = 410,000); Potency, µM (titrated, usually from 46.1 µM), usual class: cytotoxic; AID 588856
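CellTiter-Glo luminescence gave cytotoxicity after 18 hours at 37 degrees C. The cells were HepG2 CAGA-GFP in 1% FBS DMEM, stimulated with 500 pg/mL TGF-beta after compound addition. %Activity was normalised to no-cell wells (complete cell-killing) and DMSO (no toxicity), and curves were fitted and classified.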
Large screens that a line does not name were inactive. Sampled rows, rich in hits. Any-hit rate of the full collection: about 6.5%. Unless noted, the call rests on the fitted dose curve; in most records, active means well fitted curve in the direction sought with a large enough effect; inconclusive means small, poorly fitted or top-dose-only effect, or another doubt; inactive means no such curve, though single readings can be large; an effect the other way counts as inactive or inconclusive.

c1nc(SSc2ncnc3nc[nH]c23)c2[nH]cnc2n1	IL1B secr inh inconclusive, HT1080NT lethal 2.3µM, HT1080 IDH1KD tx 1.3µM
O=C(c1ccco1)N(CCCN1CCOCC1)c1nc(-c2ccc(F)cc2)cs1	IL1B secr inh -88, HT1080NT lethal inconclusive, HT1080 IDH1KD tx inconclusive, TGFb SMAD3 inh inconclusive
COc1ccccc1/C=C1\CCCC2=C1Nc1nnnn1C2c1ccccc1OC (configuration not stated)	IL1B secr inh -101, HT1080 IDH1KD tx inconclusive, TGFb SMAD3 inh 13µM
COc1cc(NC(=O)CSc2nccc(=O)[nH]2)c(C)cc1[N+](=O)[O-]	none
O=C(CN(c1cccc(C(F)(F)F)c1)S(=O)(=O)c1ccccc1)Nc1cccc(Cl)c1	TGFb SMAD3 inh inconclusive (no result: Giardia killer, IL1B secr inh, HT1080NT lethal, HT1080 IDH1KD tx)
CCCCNC(=O)[C@@H]1CC=C[C@@H]2CCN(Cc3ccc(Cl)c(Cl)c3)C(=O)[C@@H]21	TGFb SMAD3 inh 7.94µM
CCN1C(=O)[C@H]2[C@@H](c3ccc(-c4cccc(Cl)c4)c(OC)c3)N3CCCC[C@@]3(C(=O)OC)[C@H]2C1=O	IL1B secr inh -62, TGFb SMAD3 inh inconclusive
O=C(CN1C(=O)C2(SCC(=O)N2c2cccc(Cl)c2)c2ccccc21)NCCc1ccccc1 (configuration not stated)	TGFb SMAD3 inh 11µM (no result: Giardia killer, IL1B secr inh, HT1080NT lethal, HT1080 IDH1KD tx)
CCCCCCCOC(=O)C[N+](C)(C)CCOC1CC2CCC1(C)C2(C)C (configuration not stated)	IL1B secr inh -100, HT1080NT lethal 8.2µM, HT1080 IDH1KD tx 18µM, TGFb SMAD3 inh inconclusive, HepG2 tox 18µM
COc1ccc(-c2cc3nc(-c4ccccc4)cc(N4CCC5(CC4)OCCO5)n3n2)cc1	none
c1cn2c(NC3CCCC3)c(-c3ccc(N4CCOCC4)cc3)nc2cn1	Giardia killer inconclusive
O=C(NCc1ccccc1)C1=C[C@H](c2ccc(Br)cc2)C[C@H](OCc2ccc(CO)cc2)O1	TGFb SMAD3 inh inconclusive
CCN(CC)CCCn1c2c(c(SCC(=O)Nc3ccc(OC(F)(F)F)cc3)nc1=O)CCC2	IL1B secr inh -69
Cc1noc(C(=O)N2CC3(C)CC2CC(C)(C)C3)c1Cl (configuration not stated)	none
Cc1ccccc1-n1c(C)cc(/C=N/Nc2ccc([N+](=O)[O-])cn2)c1C	HT1080NT lethal 23µM, HT1080 IDH1KD tx inconclusive
CCC(=O)N1CCN(c2ccccc2NC(=O)c2ccc([N+](=O)[O-])o2)CC1	Giardia killer -90, IL1B secr inh -55, HT1080NT lethal inconclusive, TGFb SMAD3 inh 16µM
CCOC(=O)N1CCN(CCC(=O)c2ccc(OC)cc2)CC1	TGFb SMAD3 inh 11.2µM
OCCN1CCN(c2ncnc3sc(-c4ccccc4)cc23)CC1	IL1B secr inh -93, HT1080NT lethal 18µM, HT1080 IDH1KD tx inconclusive
C#CCOCCOCCOCCNc1nc(N2CCN(C(=O)CCCCCCCCCCNC(=O)[C@@H](CCSC)n3cc(CCO)nn3)CC2)nc(N2CCN(C(=O)CCCCCCCCCCNC(=O)[C@H]([C@@H](C)CC)n3cc(CCCCN=C(N)N)nn3)CC2)n1	IL1B secr inh -104.1, HT1080NT lethal inconclusive, HT1080 IDH1KD tx inconclusive, TGFb SMAD3 inh inconclusive
O=C(NCCCO)C(=O)Nc1ccc2c(c1)N(S(=O)(=O)c1cccs1)CCC2	none
COc1ccccc1N=c1oc2cc(O)ccc2cc1C(=O)NCC1CCCO1 (configuration not stated)	none
CCCNC(=O)C1(C)CCCN(Cc2cccn2C)C1 (configuration not stated)	none (no result: Giardia killer)
CCc1ccc(NC(=O)COn2nnc3ccc(S(=O)(=O)N(C)C)cc32)cc1	none
O=C1CCC(=O)O1	IL1B secr inh -53.5
COc1ccc(C(=O)CSc2cc(C)nc3nc(C)nn23)cc1OC	IL1B secr inh -97, HT1080NT lethal 16µM, HT1080 IDH1KD tx 11µM
CN(C)CC/C=C1\c2ccccc2Sc2cc(F)c(Cl)cc21	IL1B secr inh -93, HT1080NT lethal 26µM, HT1080 IDH1KD tx 12µM, TGFb SMAD3 inh inconclusive
CN(C)CCNC(=O)c1coc(=O)c(Br)c1	none
Cc1nnc(NN)n(N)c1=O	none
O=C(Nc1ccccc1)OCC1COC(c2ccccc2)(c2ccccc2)O1 (configuration not stated)	IL1B secr inh -69
CN1CC2(C(=O)c3ccccc3)CN(C)CC(C(=O)c3ccccc3)(C1)C2	none
CCC(=O)Nc1cc2c(C)cc(=O)oc2cc1C	none
CCOC(=O)c1c2c3c(c(Cl)ccc3[nH]c1=O)C(=O)c1ccccc1-2	IL1B secr inh -85
O=C(Nc1cccc(C(F)(F)F)c1)c1cccnc1N1CCN(CCO)CC1	none
COc1ccc(CNC(=O)[C@@H]2CC=C[C@@H]3CCN(Cc4ccccc4)C(=O)[C@@H]32)cc1	none
Cc1ccc(C2=NC3(CCCC3)N=C2SCC(=O)Nc2ccc3c(c2)OCCO3)cc1	IL1B secr inh -94, TGFb SMAD3 inh inconclusive
CSCCC(=O)N(C)CC1CCN(CCc2cccc(C(F)(F)F)c2)CC1	none
Cc1ccc(-n2sc3cc(F)ccc3c2=O)c(C)c1	IL1B secr inh -103, HT1080NT lethal inconclusive, HT1080 IDH1KD tx inconclusive, TGFb SMAD3 inh inconclusive, HepG2 tox 11µM (no result: Giardia killer)
Cc1cccc(N(C)S(=O)(=O)c2ccc3c(c2)CCC(=O)N3)c1	HT1080NT lethal inconclusive, HT1080 IDH1KD tx inconclusive
COc1ccc(/C=C/C(=O)c2c(O)c(OC)c3occc3c2OC)cc1OC	HT1080NT lethal 18µM, HT1080 IDH1KD tx 11µM (no result: Giardia killer, IL1B secr inh, TGFb SMAD3 inh, HepG2 tox)
CC(C)[C@H](NS(=O)(=O)c1ccccc1)C(=O)OCC(=O)N1N=C(c2ccc(Cl)cc2)CC1c1ccco1 (some centres not stated)	IL1B secr inh -72, HT1080NT lethal inconclusive, HT1080 IDH1KD tx inconclusive, TGFb SMAD3 inh inconclusive
CCOC(=O)c1c(NC(=O)c2cc(-c3ccc(OC)c(OC)c3)on2)sc2c1CCCC2	none (no result: Giardia killer, IL1B secr inh, HT1080NT lethal, HT1080 IDH1KD tx)
CC1=CC(C)(C)Nc2ccc(OC(=O)CN3C(=O)c4ccccc4C3=O)cc21	IL1B secr inh -99.9, HT1080NT lethal inconclusive, HT1080 IDH1KD tx inconclusive, HepG2 tox 17.8µM
COc1cc(Cl)c(CN2CCC(CO)(CCOc3ccccc3)CC2)cc1OC	IL1B secr inh inconclusive
COc1ccc2[nH]c(C(=O)N3CCN(Cc4ccccc4)CC3)cc2c1OC	HT1080NT lethal inconclusive
CCCC(C)NC(=O)C1CCN(S(=O)(=O)c2ccccc2)CC1 (configuration not stated)	none
O=C(Cn1c2c(c(-c3ccccc3Cl)cc1=O)CCC2)NCCCN1CCOCC1	IL1B secr inh inconclusive
COc1ccc(C2CC(=O)C(CS(=O)(=O)c3ccccc3)C(=O)C2)cc1 (configuration not stated)	none
Cc1ccc(N2CC(C(=O)NCCCn3ccnc3)CC2=O)cc1 (configuration not stated)	none
COc1ccc(NC(=O)CN(C)CC(=O)NC2CCCCC2C)cc1 (configuration not stated)	none
CC1=CC(C)(C)Nc2ccc(OC(=O)CN3C(=O)c4cccc5cccc(c45)C3=O)cc21	IL1B secr inh -106.6
COC(=O)c1ccc(/C=N/NC(=O)c2ccc3nc[nH]c3c2)cc1	none
COc1ccc(NC(=O)CCNS(=O)(=O)c2ccc3c(c2)c(=O)n(C)c(=O)n3C)cc1	none
Nc1nc(NCCCN2CCOCC2)nc(Nc2ccc(F)cc2)c1[N+](=O)[O-]	TGFb SMAD3 inh inconclusive
CCC(=O)Nc1c(C)nn(-c2ccc(C)c(C)c2)c1C	none
CN(Cc1ccccc1)C(=O)c1ccc([N+](=O)[O-])o1	Giardia killer -87, IL1B secr inh inconclusive, TGFb SMAD3 inh inconclusive, HepG2 tox 20µM
COC(=O)C1=CN(c2ccc(OC)cc2)C=C(C(=O)OC)C1c1cc(OC)c(OC)cc1OC	none
